Test results published in the supplement of paper PMC12645437, “Orthogonal IMiD-Degron Pairs Induce Selective Protein Degradation in Cells” (ACS Chemical Biology, 2025).
Whole data set: some 8,300 sequences, median “log2 fold change of degron read counts, EGFP-low vs EGFP+ sorted cells (limma voom), compound-induced degradation” near -1.1, cut for the highest 2% near 3.2. For the sample, the highest values were picked, then their nearest neighbours and some sequences at random.

T1: CRBN, Q96SW2
T1 chain: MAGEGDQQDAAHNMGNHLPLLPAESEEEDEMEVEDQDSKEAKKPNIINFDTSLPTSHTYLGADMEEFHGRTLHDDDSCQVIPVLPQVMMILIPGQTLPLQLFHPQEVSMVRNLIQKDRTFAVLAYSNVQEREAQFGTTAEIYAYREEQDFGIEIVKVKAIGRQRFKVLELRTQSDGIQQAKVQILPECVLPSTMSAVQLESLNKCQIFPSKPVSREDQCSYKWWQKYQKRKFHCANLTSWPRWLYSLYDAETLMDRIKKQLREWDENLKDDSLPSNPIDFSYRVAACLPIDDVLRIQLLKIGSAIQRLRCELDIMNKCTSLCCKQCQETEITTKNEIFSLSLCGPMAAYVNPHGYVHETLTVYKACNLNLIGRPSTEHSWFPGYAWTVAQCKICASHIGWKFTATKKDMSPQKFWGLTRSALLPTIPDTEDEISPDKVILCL


Target: T1, CRBN, Q96SW2
Test: log2 fold change of degron read counts, EGFP-low vs EGFP+ sorted cells (limma voom), compound-induced degradation; higher = more compound-induced degradation of the degron-EGFP fusion; degrons are variants of IKZF1/3 zinc finger 2; compound dose not given here
Details: Jurkat, 18 h
[1] = compound: compound 19 (5-tert-butyl-thalidomide)
[2] = compound: compound 22 (5-morpholino-thalidomide)
[3] = compound: compound 33 (diphenyl IMiD analogue)
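Note: pooled lentiviral library of zinc finger degron-EGFP fusions in mCherry-positive Jurkat cells, FACS-sorted after compound exposure, with degron abundance counted by next-generation sequencing.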

| Sequence | log2 fold change of degron read counts [1] | log2 fold change of degron read counts [2] | log2 fold change of degron read counts [3] | log2 fold change of degron read counts (compound: thalidomide) |
| --- | --- | --- | --- | --- |
| FLCPQCGATFTQKGNLLRHIKL [46F_47L_49P_50Q_52G_53A_54T_55F_67L_, Q9UKT9] | -3.01 | -2.75 | -0.206 | -0.949 |
| FLCEICGHMFTQKGNLLRHIKL [46F_47L_49E_50I_52G_53H_54M_55F_67L_, Q9UKT9] | -2.82 | -2.78 | -2.56 | -2.3 |
| FGCPICGRGFTQKGNLLRHIKL [46F_47G_49P_50I_52G_53R_54G_55F_67L_, Q9UKT9] | 2.07 | -0.191 | 0.245 | -0.872 |
| FTCPQCGATFTQKGNLLRHIKL [46F_47T_49P_50Q_52G_53A_54T_55F_67L_, Q9UKT9] | -2 | -0.214 | 1.22 | 0.676 |
| FTCNQCGAIFTQKGNLLRHIKL [46F_47T_49N_50Q_52G_53A_54I_55F_67L_, Q9UKT9] | -2.47 | -2.59 | -1.37 | -1.93 |
| FVCPQCGAEFTQKGNLLRHIKL [46F_47V_49P_50Q_52G_53A_54E_55F_67L_, Q9UKT9] | -2.41 | -1.67 | -0.946 | -0.352 |
| FECEICGRDFTQKGNLLRHIKL [46F_47E_49E_50I_52G_53R_54D_55F_67L_, Q9UKT9] | -3.1 | -3.32 | -2.34 | -2.82 |
| LGCEICGFNCTQKGNLLRHIKL [46L_47G_49E_50I_52G_53F_54N_55C_67L_, Q9UKT9] | -0.546 | -1.21 | -1.47 | -1.13 |
| FVCEICGRKFTQKGNLLRHIKL [46F_47V_49E_50I_52G_53R_54K_55F_67L_, Q9UKT9] | -1.83 | -1.33 | -1.16 | 1.3 |
| LLCEICGFICTQKGNLLRHIKL [46L_47L_49E_50I_52G_53F_54I_55C_67L_, Q9UKT9] | -0.407 | -0.959 | 0.146 | 1.04 |
| FHCPICGRQFTQKGNLLRHIKL [46F_47H_49P_50I_52G_53R_54Q_55F_67L_, Q9UKT9] | 0.0895 | 0.838 | 1.45 | 0.286 |
| LVCPICGFECTQKGNLLRHIKL [46L_47V_49P_50I_52G_53F_54E_55C_67L_, Q9UKT9] | 0.125 | 2.29 | 1.28 | 2.99 |
| LSCPICGFRCTQKGNLLRHIKL [46L_47S_49P_50I_52G_53F_54R_55C_67L_, Q9UKT9] | 2.79 | 2.57 | 1.22 | 2.27 |
| LQCPICGFECTQKGNLLRHIKL [46L_47Q_49P_50I_52G_53F_54E_55C_67L_, Q9UKT9] | 1.35 | 1.29 | 2.04 | 3.44 |
| LMCPICGFECTQKGNLLRHIKL [46L_47M_49P_50I_52G_53F_54E_55C_67L_, Q9UKT9] | -0.925 | 0.39 | 2.43 | 1.39 |
| LCCPICGFPCTQKGNLLRHIKL [46L_47C_49P_50I_52G_53F_54P_55C_67L_, Q9UKT9] | 0.812 | 1.08 | 1.35 | 1.76 |
| LNCPICGFRCTQKGNLLRHIKL [46L_47N_49P_50I_52G_53F_54R_55C_67L_, Q9UKT9] | 1.52 | 0.801 | 0.131 | 1.04 |
| LFCPICGFRCTQKGNLLRHIKL [46L_47F_49P_50I_52G_53F_54R_55C_67L_, Q9UKT9] | 3.24 | 3.2 | 1.81 | 1.69 |
| LHCPICGFRCTQKGNLLRHIKL [46L_47H_49P_50I_52G_53F_54R_55C_67L_, Q9UKT9] | 2.28 | 2.4 | 1.58 | 1.74 |
| LACPICGFRCTQKGNLLRHIKL [46L_47A_49P_50I_52G_53F_54R_55C_67L_, Q9UKT9] | 3.37 | 2.7 | 1.18 | 2.12 |
| LRCPICGFPCTQKGNLLRHIKL [46L_47R_49P_50I_52G_53F_54P_55C_67L_, Q9UKT9] | 2.94 | 3.54 | 3.02 | 3.44 |
| LKCPICGFRCTQKGNLLRHIKL [46L_47K_49P_50I_52G_53F_54R_55C_67L_, Q9UKT9] | -1.28 | -2.03 | -2.25 | -0.57 |
| LICPICGFPCTQKGNLLRHIKL [46L_47I_49P_50I_52G_53F_54P_55C_67L_, Q9UKT9] | 0.112 | 1.65 | 0.899 | 1.78 |
| FCCPVCGAMFTQKGNLLRHIKL [46F_47C_49P_50V_52G_53A_54M_55F_67L_, Q9UKT9] | 1.36 | 0.957 | 2.19 | 1.18 |
| FGCNVCGACFTQKGNLLRHIKL [46F_47G_49N_50V_52G_53A_54C_55F_67L_, Q9UKT9] | 0.221 | 0.434 | 1.03 | -0.871 |
| FRCEICGHAFTQKGNLLRHIKL [46F_47R_49E_50I_52G_53H_54A_55F_67L_, Q9UKT9] | -3.15 | -2.82 | -1.17 | -1.87 |
| FACNVCGAEFTQKGNLLRHIKL [46F_47A_49N_50V_52G_53A_54E_55F_67L_, Q9UKT9] | -1.27 | -1.39 | -1.75 | -2.2 |
| FMCSVCGHCFTQKGNLLRHIKL [46F_47M_49S_50V_52G_53H_54C_55F_67L_, Q9UKT9] | -2.46 | -3.02 | -2.83 | -2.57 |
